FBPA Giardia inh = blocks Giardia fructose-bisphosphate aldolase activity. AID 2451. 0.71% of 290,000 active. purified Giardia FBPA. A8B2U2. Potency, µM (doses to about 59.6 µM), actives largely listed as inhibitors; also: nearly all actives have a fitted effect of over 55% in size
Target sequence (A8B2U2 whole entry, looked up): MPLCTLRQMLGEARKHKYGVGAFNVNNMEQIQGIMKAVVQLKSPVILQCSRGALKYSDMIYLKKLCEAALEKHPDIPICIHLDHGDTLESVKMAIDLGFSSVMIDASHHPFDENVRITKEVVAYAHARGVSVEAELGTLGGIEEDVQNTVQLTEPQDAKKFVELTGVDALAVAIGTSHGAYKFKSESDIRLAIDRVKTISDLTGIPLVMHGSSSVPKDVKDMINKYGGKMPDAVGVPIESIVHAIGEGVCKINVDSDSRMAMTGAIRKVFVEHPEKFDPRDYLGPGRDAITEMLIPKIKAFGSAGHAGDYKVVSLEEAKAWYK
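Giardia FBPA (40 nM reagent) was preincubated 10 min at RT with compound (up to 57.5 uM final), then substrate plus GAPDH/TPI/NAD/arsenate coupling system with diaphorase/resazurin was added; resorufin fluorescence (525/598 nm) was read after 20 min.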
RE007 growth inh = less growth of the S. pombe RE007 Vpr strain; S. pombe RE007 Vpr strain, BacTiter-Glo ATP luminescence, 24 h; Potency, µM (titrated, usually from 92.2 µM), hits mostly inhibitors; 0.21% of 360,000 active; AID 651644; active = well fitted falling curve with a large enough effect; inconclusive = small, poorly fitted or top-dose-only effect; inactive = no such curve, though single readings can be large or run the other way; also: nearly all actives have a fitted effect of over 50% in size
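Fission yeast RE007 carrying one integrated HIV-1 vpr copy, seeded at OD 0.01 in PMG+AL medium with 23 nL pinned compound. Grown 24 h at 30 degrees; viability read by BacTiter-Glo luminescence after 5 min.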
AmpC inh no detg = blocks E. coli AmpC beta-lactamase in detergent-free assay | AmpC nitrocefin hydrolysis, absorbance 480 nm, 0.0001% Triton | Potency, µM (doses to about 57.1 µM), hits mostly inhibitors | P00811 | 0.52% of 330,000 active | AID 485341; also: nearly all actives have a fitted effect of over 20% in size
Target sequence (P00811 whole entry, looked up): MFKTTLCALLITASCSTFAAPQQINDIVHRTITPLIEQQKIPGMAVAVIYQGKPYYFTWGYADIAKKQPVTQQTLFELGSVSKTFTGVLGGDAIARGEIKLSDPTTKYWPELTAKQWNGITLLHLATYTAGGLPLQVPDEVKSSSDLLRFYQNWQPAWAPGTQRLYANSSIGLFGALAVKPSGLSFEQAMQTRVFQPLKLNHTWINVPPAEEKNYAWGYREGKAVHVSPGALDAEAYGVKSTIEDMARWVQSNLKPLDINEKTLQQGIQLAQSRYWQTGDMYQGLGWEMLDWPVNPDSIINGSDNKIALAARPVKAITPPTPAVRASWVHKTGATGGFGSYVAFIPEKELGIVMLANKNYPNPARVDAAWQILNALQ
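AmpC (5.3 nM in the dispensed reagent) in 20 mM phosphate pH 7.0 with 0.01% (detergent screen) or 0.0001% Triton X-100 was preincubated with compounds for 15 min at room temperature. Nitrocefin was then added from an 800 uM solution, and hydrolysis was followed at 480 nm.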
Sm TGR block = inhibitors of Schistosoma mansoni thioredoxin glutathione reductase; Q962Y6; purified TGR, DTNB reduction, TNB absorbance 405 nm; Potency, µM (top dose mostly 114 µM), hits mostly inhibitors; 3% of 360,000 active; also: nearly all actives have a fitted effect of over 60% in size
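First, TGR (20 nM dispensed) and NADPH were mixed with compound. Second, a 15 min room-temperature incubation followed. Third, further NADPH and then DTNB were added to start the reaction. Finally, TNB absorbance was monitored kinetically.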
AmpC inh detg = inhibitors of E. coli AmpC beta-lactamase with detergent; 0.041% of 370,000 active; P00811; AmpC hydrolysis of nitrocefin, absorbance 480 nm, 0.01% Triton; AID 485294; Potency, µM (series often up to 114 µM), actives largely listed as inhibitors; also: nearly all actives have a fitted effect of over 25% in size
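20 mM phosphate pH 7.0 + 0.01% (detergent screen) or 0.0001% Triton X-100; 5.3 nM AmpC reagent; cpd preinc 15 min RT; nitrocefin (800 uM stock) to start; A480 q20 s × 4 min; Activity was normalised to no-enzyme and no-compound control wells.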
Numbers stand for hits; . = inactive; ? = inconclusive; / = no result shown; [ ] = another dose, or the depositor's remark. In the library only some 3.4% were active in any assay of this set; here they are far more common. Unless noted, calls follow the shape of the dose curve; as a rule, active = well fitted curve in the direction sought with a large enough effect; inconclusive = small, poorly fitted or top-dose-only effect, or another doubt; inactive = no such curve, though single readings can be large; an effect the other way counts as inactive or inconclusive.

SMILES | FBPA Giardia inh | RE007 growth inh | AmpC inh no detg | Sm TGR block | AmpC inh detg
COc1cc(NS(=O)(=O)c2ccc(N/C=C(\C#N)c3nc4cc(Cl)ccc4o3)cc2)nc(OC)n1 | . | . | . | . | .
CCOc1ccc(S(=O)(=O)N(CC(=O)N/N=C/c2ccc(-c3ccc([N+](=O)[O-])cc3)o2)c2ccccc2)cc1 | . | . | 12.6µM | . | .
Cc1ccc(OCCNC(=O)/C=C/c2ccccc2)cc1C | . | . | . | . | .
COc1cc(C(=O)OC(C)C(=O)NC(=O)NC2CCCCC2)ccc1OC(F)F (centres undefined) | / | . | . | . | .
CCN(CC)c1ccc(N=Cc2ccc([N+](=O)[O-])o2)cc1 | ? | ? | . | 35µM | .
COCC1CCCN(C(=O)c2ccc3oc(CCCc4ccccc4)nc3c2)C1 (centres undefined) | / | . | . | 28.2µM | .
COC(=O)c1nc(NC(C)=O)n[nH]1 | . | / | . | . | .
COC(=O)CCC(=O)OC1(C)C(=O)C2=COC(c3ccc(OC)cc3)=CC2=C(Br)C1=O (centres undefined) | ? | ? | . | 7.9µM | .
CCN(Cc1ccncc1)Cc1c(O)ccc2cc(Br)ccc12 | 8.89µM | . | . | 1.78µM | .
Cc1ccc(-n2c(=O)[nH]cc(C(=O)N3CCc4ccccc43)c2=O)cc1C | . | . | 10µM | . | ?
Cn1ccc2c(-c3ccc(C(F)(F)F)cc3)cc3c(c21)C1CCC3C1 (centres undefined) | / | . | / | / | /
O=C(CCN=C1NS(=O)(=O)c2ccccc21)NCc1ccccc1F | / | . | . | / | /
O=C(CSc1nc(O)cc(=O)n1-c1ccccc1)Nc1ccc2c3c(cccc13)CC2 | . | . | . | . | .
CCN1C(=O)/C(=C/c2cccs2)N(C)C1=S | . | . | . | . | .
COc1ccc(OC)c(S(=O)(=O)NCC(c2ccco2)S(=O)(=O)c2ccccc2)c1 (centres undefined) | / | . | . | 0.32µM | .
O=C(N=Nc1c(O)[nH]c2ccccc12)c1cc(NS(=O)(=O)c2cccs2)cc(NS(=O)(=O)c2cccs2)c1 | . | . | 16µM | . | .
O=C(/C=C(\O)c1ccccc1)c1ccccc1O | . | / | / | / | /
O=C1CCCC(c2ccccc2)N1 (centres undefined) | . | . | . | . | ?
CCC(=O)c1ccc(OCC(=O)N(CC)CC(=O)Nc2ccccc2OC)cc1 | / | . | . | . | ?
COc1ccc(/C=C/C2=CC(C)(C)NC(=S)N2)cc1 | . | . | 8.91µM | 2.51µM | .
CCOC(=O)C1CCCN(C(=O)CCCn2nnnc2CN2CCOCC2)C1 (centres undefined) | . | . | . | 40µM | .
COc1ccccc1/C=C/CN1CCC(Oc2ccc(C(=O)N3CCCC3)cc2)CC1 | . | . | . | . | .
COc1ccc(S(=O)(=O)N2CCCCCC2)cc1NS(=O)(=O)c1cc(C(=O)O)cc(C)c1C | / | . | . | . | .
CCCN1C(=O)C(O)(c2c(C)[nH]c3ccccc23)c2ccccc21 (centres undefined) | . | . | . | 45µM | .
O=C1CN(S(=O)(=O)c2ccc(F)cc2)c2ccccc2N1 | . | . | . | . | ?
SMILES | FBPA Giardia inh | RE007 growth inh | AmpC inh no detg | Sm TGR block | AmpC inh detg
CCOc1ccccc1C1CC(c2cccs2)=NN1S(C)(=O)=O (centres undefined) | . | . | . | 4µM | .
CC(C)(C)Nc1nc2ccc([N+](=O)[O-])cc2o1 | . | . | . | . | .
CCCCCCC(=O)N/N=C/c1c(O)n(C2CC2)c(=S)[nH]c1=O | . | . | . | . | .
COc1ccc(OC)c(/C=N/NC(=O)c2ccc3nc[nH]c3c2)c1 | . | . | . | . | .
Cc1ccc2c(Cl)cc(Cl)c(OCC(=O)N3CCCC3)c2n1 | . | . | . | 40µM | .
Cc1ccc(C(=O)NCC(c2ccco2)S(=O)(=O)c2ccc(Cl)cc2)cc1C (centres undefined) | / | / | / | 11µM | .
Cc1ccc(-n2c(SCC(=O)NCc3ccco3)nnc2-c2cccnc2)cc1 | . | . | . | 45µM | .
CCOc1ccc(N2C(=O)C3CC(C)=C(C)CC3C2=O)c([N+](=O)[O-])c1 (centres undefined) | . | . | . | 20µM | ?
CN(C(=O)COC(=O)c1ccc(S(=O)(=O)N2CCCC2)cc1)c1ccccc1 | . | . | . | . | .
CCN1CCN(C(=S)c2ccc(Br)cc2)CC1 | / | . | . | . | .
S=c1[nH]nc(-c2cccnc2)n1/N=C/C=C/c1ccco1 | ? | . | . | / | .
CCCN1C(=O)/C(=C/c2ccc(C)o2)NC1=S | ? | / | . | 6.3µM | .
Clc1ccc(OCc2nn[nH]n2)cc1 | ? | . | . | . | .
CCN1C(=O)N/C(=C/c2ccc(C)o2)C1=O | ? | . | . | 35µM | .
CN1CCc2c(sc(NC(=O)C3COc4ccccc4O3)c2C(N)=O)C1 (centres undefined) | . | . | . | . | .
CC(C)C[C@H](NC(=O)[C@H](CC(C)C)NC(=O)[C@H](Cc1ccccc1)NC(=O)[C@@H](N)CO)C(=O)N[C@@H](CCCNC(=N)N)C(=O)N[C@@H](CC(N)=O)C(=O)N1CCC[C@H]1C(=O)N[C@@H](CC(N)=O)C(=O)N[C@@H](CC(=O)O)C(=O)N[C@@H](CCCCN)C(=O)N[C@@H](Cc1ccc(O)cc1)C(=O)N[C@@H](CCC(=O)O)C(=O)N1CCC[C@H]1C(=O)N[C@@H](Cc1ccccc1)C(=O)O | . | / | / | / | /
NNC(=O)CNC(c1ccccc1)c1cc(Br)ccc1NC(=O)CCN1CCOCC1 (centres undefined) | . | . | . | 17.8µM | .
Fc1ccccc1/C=C1\CCCC2=C1Nc1nnnn1C2c1ccccc1F (centres undefined) | . | . | . | 6.31µM | .
Cc1ccc(N2C(=O)[C@@H]3[C@H](C2=O)[C@H]2C=C(C(=O)c4ccccc4)C=CN2[C@@H]3C(=O)c2ccc(Cl)cc2)cc1 | . | . | . | 39.8µM | .
CSc1ccccc1OCc1cc(C(=O)NCCn2ccnc2C)no1 | . | . | . | . | .
COc1ccc2[nH]c(=O)c(CN(C(=O)c3ccco3)C(C)C)cc2c1 | . | . | . | . | .
Cn1c(O)c(N=Nc2ccccc2)c2ccccc21 | . | . | . | 44.7µM | .
COc1cc2c(C#CCCCO)c(-c3ccc(C#N)cc3)oc(=O)c2cc1OC | / | . | . | 31.6µM | .
O=C(Nc1cccnc1)Nc1cccc(F)c1 | . | . | . | . | .
COc1cccc(/C=C(\C#N)c2nc3ccc(C)cc3[nH]2)c1 | / | / | / | . | .
SMILES | FBPA Giardia inh | RE007 growth inh | AmpC inh no detg | Sm TGR block | AmpC inh detg
O=C(c1ccc2ccccc2c1)N1CCN(c2ccc(O)cc2)CC1 | . | . | . | . | .
O=S(=O)(NCC(c1ccco1)S(=O)(=O)c1ccccc1)c1cc(F)ccc1F (centres undefined) | / | / | / | 7.1µM | .
CC(=O)Nc1cccc(O)c1 | . | . | . | . | .
O=C(NCc1ccco1)C1CCN(C(=O)c2ccc(Cl)cc2)CC1 | / | . | . | . | .
O=C(COC(=O)Cc1cccc2ccccc12)Nc1ccccc1-c1ccccc1 | . | . | . | . | .
CN(C)S(=O)(=O)c1cccc(NC(=S)Nc2cccc3cnccc23)c1 | 2.5µM | . | . | 10µM | .
Cc1ccc(-c2nc(CS(=O)(=O)CC(=O)N3CC(C)CC(C)C3)c(C)o2)cc1 (centres undefined) | . | . | 40µM | 2.2µM | .

Screening data from PubChem.
